Results as given in PubChem BioAssay AID1159580 (chemical genetic matrix, 2015).
Values joined by “and” are separate entries in the source; they are usually repeats but may differ in a detail not shown here. Identical values can stand only once. Hit rate of the full screen: of about 5,500 compounds, about 2,000 (36%) were called active. About 18% were inconclusive and are not listed. No stated cut-off is given here; in the data, active means normalized growth mostly below about 0.91 (no sharp cut-off); inconclusive means no clear call, values can overlap the other calls; inactive means mostly above about 0.92. The list shows a part of the results.

Test: chemical genetic growth profiling, strain panel (AID 1159580);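 further: tested at 20 µM; growth read once vehicle control cultures reached saturation at 30 °C; 1 = growth at the plate median or of vehicle wells; lower values mean less growth of the strain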
Conditions: S. cerevisiae deletion strains, growth OD
[1] = locus YMR307W, strain GAS1, active compounds read low
[2] = locus YPL055C, strain LGE1, active compounds read low

Measured: normalized growth

CC(N)Cc1c[nH]c2ccc(O)cc12 (centres undefined)
inactive: locus YAL013W, strain DEP1, active compounds read low 1.02 | locus YAL040C, strain CLN3, active compounds read low 1 | locus YCL061C, strain MRC1 (second series), active compounds read low 1 | locus YDR363W, strain ESC2, active compounds read low 1.03 | locus YER002W, strain NOP16, active compounds read low 1 | [1] 1 | locus YNL153C, strain GIM3, active compounds read low 1.01 | locus YNL175C, strain NOP13, active compounds read low 1.01 | locus YNL197C, strain WHI3, active compounds read low 1.04 | locus YNL224C, strain SQS1, active compounds read low 1.02 | locus YOR083W, strain WHI5 (second series), active compounds read low 1.01 | [2] 1.01

CC[C@@H](CO)NCCN[C@@H](CC)CO
inactive: locus YAL021C, strain ccr4, active compounds read low 1.01 | locus YAL026C, strain drs2, active compounds read low 1 | locus YAL030W, strain snc1, active compounds read low 1.01 | locus YBL061C, strain skt5, active compounds read low 1.02 | locus YBR009C, strain hhf1, active compounds read low 1 | locus YBR021W, strain FUR4, active compounds read low 1.02 | locus YBR023C, strain chs3, active compounds read low 1.04 | locus YBR171W, strain sec66, active compounds read low 1.02 | locus YBR229C, strain ROT2, active compounds read low 1.01 | locus YBR231C, strain swc5, active compounds read low 0.968 | locus YBR279W, strain paf1, active compounds read low 1.02 | locus YCL011C, strain gbp2, active compounds read low 1.03 | locus YCL016C, strain dcc1, active compounds read low 1.04 | locus YCL029C, strain bik1, active compounds read low 1 | locus YCL061C, strain MRC1, active compounds read low 1.03 | locus YCL069W, strain vba3, active compounds read low 1 | locus YCR088W, strain abp1, active compounds read low 1.01 | locus YDL005C, strain med2, active compounds read low 1 | locus YDL035C, strain GPR1, active compounds read low 1.02 | locus YDL040C, strain nat1, active compounds read low 1 | locus YDL074C, strain BRE1, active compounds read low 1.04 | locus YDL101C, strain DUN1, active compounds read low 1.02 | locus YDL134C, strain PPH21, active compounds read low 1.02 | locus YDL185W, strain tfp1, active compounds read low 1 | locus YDL192W, strain arf1, active compounds read low 1 | locus YDR001C, strain nth1, active compounds read low 1.01 | locus YDR069C, strain doa4, active compounds read low 0.996 | locus YDR101C, strain arx1, active compounds read low 0.987 | locus YDR137W, strain rgp1, active compounds read low 1.01 | locus YDR150W, strain NUM1, active compounds read low 1 | locus YDR159W, strain sac3, active compounds read low 0.959 | locus YDR162C, strain NBP2, active compounds read low 1.01 | locus YDR195W, strain ref2 0.964 | locus YDR297W, strain sur2, active compounds read low 1.02 | locus YDR318W, strain mcm21, active compounds read low 1.01 | locus YDR334W, strain swr1, active compounds read low 1.01 | locus YDR335W, strain msn5, active compounds read low 1.01 | locus YDR388W, active compounds read low 1 | locus YDR392W, strain spt3, active compounds read low 0.985 | locus YDR502C, strain sam2, active compounds read low 1.03 | locus YEL003W, strain gim4, active compounds read low 0.999 | locus YEL037C, strain rad23, active compounds read low 1.01 | locus YEL061C, strain CIN8 (second series), active compounds read low 1.01 | locus YEL061C, strain CIN8, active compounds read low 1.01 | locus YER015W, strain faa2, active compounds read low 1.01 | locus YER016W, strain bim1, active compounds read low 0.985 | locus YER110C, active compounds read low 1.01 | locus YER111C, strain swi4, active compounds read low 1.01 | locus YER155C, strain BEM2 (second series), active compounds read low 0.999 | locus YER155C, strain BEM2, active compounds read low 1.01 | locus YER167W, strain BCK2, active compounds read low 1.01 | locus YFR010W, strain ubp6, active compounds read low 1 | locus YGL078C, strain dbp3, active compounds read low 1 | locus YGL086W, strain mad1, active compounds read low 0.988 | locus YGL167C, strain pmr1, active compounds read low 1.01 | locus YGL173C, strain kem1, active compounds read low 1.01 | locus YGL227W, strain vid30, active compounds read low 1.02 | locus YGL240W, strain doc1, active compounds read low 0.995 | locus YGL248W, strain PDE1, active compounds read low 1.02 | locus YGL253W, strain hxk2, active compounds read low 0.999 | locus YGR078C, strain PAC10, active compounds read low 1.01 | locus YGR135W, strain pre9, active compounds read low 1.04 | locus YGR229C, strain SMI1, active compounds read low 1.02 | locus YGR252W, strain gcn5, active compounds read low 1.04 | locus YHR013C, strain ard1, active compounds read low 1.04 | locus YHR027C, strain rpn1, active compounds read low 1 | locus YHR030C, strain SLT2, active compounds read low 1 and 1.04 | locus YHR079C, strain IRE1 (second series), active compounds read low 0.987 | locus YHR079C, strain IRE1, active compounds read low 1.04 | locus YHR094C, strain hxt1, active compounds read low 1.01 | locus YHR129C, strain ARP1, active compounds read low 1.02 | locus YHR142W, strain chs7, active compounds read low 1.02 | locus YHR200W, strain rpn10, active compounds read low 1 | locus YIL066C, strain RNR3, active compounds read low 1.01 | locus YIL073C, strain SPO22, active compounds read low 1.02 | locus YIL125W, strain kgd1, active compounds read low 1 | locus YIR030C, strain dcg1, active compounds read low 1 | locus YJL092W, strain hpr5, active compounds read low 1.02 | locus YJL095W, strain BCK1 (second series), active compounds read low 1.02 | locus YJL095W, strain BCK1, active compounds read low 1.03 and 1.02 | locus YJL115W, strain asf1, active compounds read low 1.01 | locus YJL129C, strain trk1, active compounds read low 1.02 | locus YJL134W, strain LCB3, active compounds read low 1.02 | locus YJL154C, strain vps35, active compounds read low 1 | locus YJL164C, strain tpk1, active compounds read low 1.02 | locus YJL166W, strain qcr8, active compounds read low 1.05 | locus YJL168C, strain set2, active compounds read low 1.03 | locus YJL187C, strain SWE1 (second series), active compounds read low 1.01 | locus YJL187C, strain SWE1, active compounds read low 1 | locus YJR043C, strain POL32, active compounds read low 1.01 | locus YJR066W, strain TOR1, active compounds read low 0.909 | locus YKL009W, strain mrt4, active compounds read low 0.996 | locus YKL068W, active compounds read low 0.994 | locus YKL085W, strain MDH1 (second series), active compounds read low 1 | locus YKL085W, strain MDH1, active compounds read low 1 | locus YKL160W, strain elf1, active compounds read low 1.05 | locus YKR001C, strain vps1, active compounds read low 0.991 | locus YKR026C, strain gcn3, active compounds read low 1.01 | locus YKR091W, strain srl3, active compounds read low 1.01 | locus YLL001W, strain dnm1, active compounds read low 1.05 | locus YLL026W, active compounds read low 1.01 | locus YLL041C, strain sdh2, active compounds read low 1 | locus YLR027C, strain aat2, active compounds read low 0.992 | locus YLR039C, strain RIC1, active compounds read low 1.1 | locus YLR058C, strain SHM2, active compounds read low 1.02 | locus YLR102C, strain apc9, active compounds read low 1 | locus YLR113W, strain HOG1, active compounds read low 1.1 | locus YLR221C, strain rsa3, active compounds read low 1.05 | locus YLR258W, strain gsy2, active compounds read low 1.02 | locus YLR262C, strain YPT6 (second series), active compounds read low 1.03 | locus YLR262C, strain YPT6, active compounds read low 1.05 | locus YLR268W, strain sec22, active compounds read low 0.988 | locus YLR320W, strain mms22, active compounds read low 1.07 | locus YLR330W, strain CHS5, active compounds read low 1.01 | locus YLR342W, strain FKS1 (second series), active compounds read low 1.05 | locus YLR342W, strain FKS1, active compounds read low 1.02 | locus YLR357W, strain rsc2, active compounds read low 0.986 | locus YLR370C, strain arc18, active compounds read low 1.02 | locus YLR371W, strain rom2, active compounds read low 1.01 | locus YLR384C, strain iki3, active compounds read low 1.02 | locus YLR418C, strain cdc73, active compounds read low 1.01 | locus YML016C, strain PPZ1, active compounds read low 1.01 | locus YML032C, strain rad52, active compounds read low 1.01 | locus YML120C, strain ndi1, active compounds read low 1.03 | locus YML124C, strain tub3, active compounds read low 0.998 | locus YMR058W, strain fet3, active compounds read low 1.01 | locus YMR078C, strain ctf18, active compounds read low 1.01 | locus YMR125W, strain sto1, active compounds read low 1 | locus YMR129W, active compounds read low 1 | locus YMR205C, strain PFK2, active compounds read low 1.05 | locus YMR223W, strain ubp8, active compounds read low 1.02 | locus YMR231W, strain pep5, active compounds read low 1 | locus YMR263W, strain SAP30, active compounds read low 1.02 | [1] 1.01 | locus YNL067W, strain RPL9B, active compounds read low 1.01 | locus YNL071W, strain lat1, active compounds read low 1.02 | locus YNL183C, strain NPR1, active compounds read low 1 | locus YNL209W, strain ssb2, active compounds read low 1.02 | locus YNL233W, strain BNI4, active compounds read low 1.02 | locus YNL248C, strain rpa49, active compounds read low 0.996 | locus YNL250W, strain rad50, active compounds read low 0.992 | locus YNL271C, strain bni1, active compounds read low 0.995 | locus YNL298W, strain CLA4, active compounds read low 1.02 | locus YNL307C, strain MCK1, active compounds read low 1 | locus YNL322C, strain KRE1 (second series), active compounds read low 1.04 | locus YNL322C, strain KRE1, active compounds read low 1.01 | locus YNR049C, strain mso1, active compounds read low 1.02 | locus YNR052C, strain pop2, active compounds read low 1 | locus YOL006C, strain TOP1, active compounds read low 1.01 | locus YOL012C, strain htz1 0.915 | locus YOL147C, strain pex11, active compounds read low 0.997 | locus YOR001W, strain rrp6, active compounds read low 0.99 | locus YOR061W, strain CKA2, active compounds read low 1.01 | locus YOR069W, strain VPS5, active compounds read low 1.01 | locus YOR070C, strain gyp1, active compounds read low 1.01 | locus YOR080W, strain dia2, active compounds read low 1 | locus YOR083W, strain WHI5, active compounds read low 1.07 | locus YOR106W, strain vam3, active compounds read low 1.04 | locus YOR136W, strain idh2, active compounds read low 0.995 | locus YOR144C, strain elg1, active compounds read low 0.996 | locus YOR184W, strain ser1, active compounds read low 1.03 | locus YOR231W, strain MKK1, active compounds read low 1.07 | locus YOR265W, strain rbl2, active compounds read low 1.01 | locus YOR270C, strain vph1, active compounds read low 1.04 | locus YOR290C, strain snf2, active compounds read low 0.986 | locus YOR316C, strain cot1, active compounds read low 1 | locus YPL051W, strain arl3, active compounds read low 1 | [2] 1.03 | locus YPL078C, strain atp4, active compounds read low 1.02 | locus YPL106C, strain sse1, active compounds read low 1.03 | locus YPL240C, strain hsp82, active compounds read low 1.02 | locus YPL256C, strain CLN2, active compounds read low 1.03 | locus YPR119W, strain clb2, active compounds read low 1 | locus YPR141C, strain kar3, active compounds read low 1.01 | locus YPR163C, strain tif3, active compounds read low 0.989 | locus YPR167C, strain met16, active compounds read low 1 | strain wtn01, active compounds read low 1
